According to PMC5540273 (PLoS ONE, 2017):

Assays:
Conditions in all cases: concentration: 1 μM, replicates: in singlicate; n = 1
[1] = tested on: LYN
[2] = tested on: T1, LZK
T1 construct: gene MAP3K13

[3] = tested on: MAK
[4] = tested on: MAP3K15
[5] = tested on: MAP3K1
[6] = tested on: MAP3K2
[7] = tested on: MAP3K3
[8] = tested on: MAP3K4
[9] = tested on: MAP4K2
[10] = tested on: MAP4K3
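Note: KINOMEscan kinase panel screen.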

| SMILES | %Inh [1] | %Inh [2] | %Inh [3] | %Inh [4] | %Inh [5] | %Inh [6] | %Inh [7] | %Inh [8] | %Inh [9] | %Inh [10] |
| --- | --- | --- | --- | --- | --- | --- | --- | --- | --- | --- |
| COc1cccc(-c2cc(-c3c[nH]nc3-c3ccccn3)ccn2)c1 [GW680338] | 26% | 28% | 100% | 0% | 15% | 0% | 0% | 15% | 8% | 0% |
| CCn1c(-c2ccccn2)nc2cnccc21 [SB-736398] | 0% | 11% | 11% | 2% | 8% | 3% | 0% | 19% | 0% | 0% |
| O=C(Nc1ccccc1)Nc1cccc(Oc2ccc3nccn3n2)c1 | 0% | 0% | 27% | 0% | 0% | 0% | 0% | 4% | 0% | 9% |
| Cc1c(Cn2ccn3c(=O)cc(N4CCOCC4)nc23)cccc1C(F)(F)F [GSK2289044] | 22% | 0% | 20% | 0% | 15% | 7% | 0% | 20% | 1% | 0% |
| CCn1c(-c2cccnc2O)nc2cnccc21 [SB-736715] | 0% | 11% | 13% | 0% | 0% | 0% | 0% | 0% | 0% | 0% |
| Cl.O=C(Nc1cccc(-c2nn3ncccc3c2-c2ccnc(Nc3cccnc3)n2)c1)c1c(F)cccc1F [GSK312879] | 18% | 0% | 25% | 24% | 24% | 16% | 0% | 4% | 0% | 3% |
| COc1ccc(Nc2nccc(-c3cccc(NC(=O)c4cc5cc(F)ccc5[nH]4)c3)n2)cc1 [GSK1229782] | 0% | 33% | 36% | 0% | 5% | 38% | 0% | 21% | 0% | 0% |
| Cc1cc(-c2ccc3c(c2)CC[C@@H](N[C@@H](C)c2ccccc2)C3)cnc1N.Cl [GW412617] | 0% | 7% | 15% | 0% | 17% | 20% | 0% | 0% | 97.4% | 36% |
| O=c1cc(N2CCOCC2)nc2n(Cc3cccc(Cl)c3Cl)ccn12 [GSK2286295] | 97.8% | 0% | 78% | 0% | 6% | 0% | 0% | 25% | 0% | 0% |
| COc1ccc(CNC(=O)NC2CCN(c3ccnc(Nc4cc(OC)c(OC)c(OC)c4)n3)C2)cc1 (stereo not drawn) [GSK1379748] | 0% | 43% | 17% | 0% | 0% | 0% | 0% | 2% | 5% | 0% |
| O=C(O)COc1ncnc2cc(-c3ccc4[nH]ncc4c3)sc12 | 0% | 39% | 2% | 53% | 22% | 13% | 9% | 4% | 1% | 0% |
| Cc1cc(N2Cc3ccccc3C2)nc(Nc2ccc(S(=O)(=O)N3CCOCC3)cc2)n1.Cl [GSK1669917] | 0% | 0% | 14% | 0% | 0% | 0% | 0% | 2% | 0% | 0% |
| Cc1ccc(NC(=O)Nc2cc(C(C)(C)C)nn2-c2ccccc2)cc1 [GSK1014915] | 0% | 0% | 10% | 16% | 17% | 17% | 0% | 3% | 0% | 10% |
| COc1cccc(NC(=O)NC2CCN(c3ccnc(Nc4ccc(F)cc4)n3)C2)c1 (stereo not drawn) [GSK1379721] | 0% | 17% | 32% | 0% | 5% | 0% | 0% | 13% | 2% | 0% |
| Cl.NC(=O)c1cccc(Nc2nccc(Nc3ccc(Oc4cccc(Cl)c4)c(Cl)c3)n2)c1 [GW659008] | 29% | 19% | 9% | 0% | 3% | 0% | 0% | 33% | 0% | 0% |
| Cc1ccc(NC(=O)Nc2cccc(Cl)c2)cc1-c1ccc(C(=O)Nc2ccncc2)cc1 [GSK1398468] | 0% | 0% | 19% | 0% | 0% | 0% | 0% | 7% | 0% | 0% |
| COc1ccccc1-c1ccc2c(NC(=O)C3CC3)n[nH]c2n1 [SB-711239] | 18% | 24% | 23% | 0% | 0% | 0% | 0% | 32% | 0% | 0% |
| Cc1cc(NCC(c2ccccc2)c2ccccc2)nc(NCc2ccc(C(F)(F)F)cc2)n1 [GW497681] | 0% | 11% | 17% | 0% | 0% | 0% | 0% | 22% | 0% | 0% |
